Results from PubChem BioAssay (NCATS).
Unmarked numbers belong to inactive results. Inconclusive results are not listed. Calls of active or inactive are those of the source. Calls follow the shape of the dose curve; as a rule, active = well fitted curve in the direction sought with a large enough effect; inconclusive = small, poorly fitted or top-dose-only effect, or another doubt; inactive = no such curve, though single readings can be large; an effect the other way counts as inactive or inconclusive.

system: not listed separately; test: Primary fluorescence-based thiol-reactive (MSTI) qHTS assay for identification of artifact compounds. (AID 1845221); settings: MSTI thiol-reactivity probe, 1 h; series mostly up to 53.8 µM; activity change, negative = thiol reactive: at the top concentration; also: nearly all actives have a fitted effect of over 65% in size; also: potency is read from the fitted curve at half-maximal effect;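 as to activity change, negative = thiol reactive: thiol-reactive compounds lower the probe fluorescence signal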
In short: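 Thiol-reactive compounds detected by quenching of 4 uM MSTI fluorescence (525/598 nm) after 1 h room-temperature dark incubation in PBS pH 7.4, 2% DMSO. qHTS titration; percent inhibition Hill-fitted against Acetyl-MSTI/MSTI controls.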

Compound | activity change, negative = thiol reactive | Potency
CC(=O)Nc1cccc(-n2c(=O)n(C3CC3)c(=O)c3c(Nc4ccc(I)cc4F)n(C)c(=O)c(C)c32)c1 | -10.4% | 
Cc1cnc(CNC(=O)c2c(=O)c3ccc(N4CCCN(C)CC4)nc3n3c2sc2ccccc23)cn1 | 18.4% [at 11.5 µM] | 
CCN(CCO)CCCOc1ccc2c(Nc3cc(CC(=O)Nc4cccc(F)c4)[nH]n3)ncnc2c1 | 279% | 
C[C@@H](NC(=O)c1ncnc(N)c1Cl)c1ncc(C(=O)Nc2cc(C(F)(F)F)c(Cl)cn2)s1 | 373% | 
CCC(=O)N1CCN(c2ccc(-n3c(=O)ccc4cnc5ccc(-c6cnc7ccccc7c6)cc5c43)cc2C(F)(F)F)CC1 | -11% [at 11.5 µM] | 
CNC(=O)c1ccc2c(C(=Nc3cccc(CN(C)C)c3)c3ccccc3)c(O)[nH]c2c1 | -9.45% | 
O=C(CO)N1CCC(c2[nH]nc(-c3ccc(Cl)cc3)c2-c2ccncn2)CC1 | 37% | 
NC1(C(=O)N[C@@H](CCO)c2ccc(Cl)cc2)CCN(c2ncnc3[nH]ccc23)CC1 | 37.6% | 
O=C1C(c2c(O)[nH]c3ccccc23)=Nc2ccccc21 |  | 0.184 µM (active)
CCc1cccc(CC)c1NC(=O)N1Cc2[nH]nc(NC(=O)c3ccc(N4CCN(C)CC4)cc3)c2C1 | 163% | 
COc1ccc(-c2cc3nccn3c(Nc3ncccc3C(N)=O)n2)cc1OC | -8.76% | 
Cc1ccc2c(c1)C(=O)[C@]1(O)CCN(c3ccccc3)C1=N2 | 16.7% | 
CC1=C(C(=O)Nc2cc3cn[nH]c3cc2F)C(c2ccc(C(F)(F)F)cc2)CC(=O)N1 (configuration not stated) | 212% | 
CCN1C[C@H](C)n2c(c(O)c3c(=O)n(Cc4ccc(F)c(Cl)c4)nc(C(=O)NC)c32)C1=O |  | 29.9 µM (active)
Cc1cc2c(cc1C1(c3ccc(C(=O)O)cn3)CC1)C(C)(C)CCC2(C)C | -8.57% | 
CC(C)CNc1ccnc(NCc2csc(-c3ccccc3)n2)n1 | -8.64% | 
NS(=O)(=O)c1cc(Cl)c(Cl)c(S(N)(=O)=O)c1 | -1.11% | 
COc1cc2ncnc(Nc3cc(Br)c(O)c(Br)c3)c2cc1OC |  | 6.7 µM (active)
CN[C@@H](C)[C@H]1[C@H](O)C[C@@]2(C)[C@@H]3CC[C@H]4C(C)(C)[C@@H](NC)CC[C@@]45C[C@@]35CC[C@]12C | 7.61% [at 11.5 µM] | 
Cn1c(=O)c(-c2c(Cl)cccc2Cl)cc2cnc(Nc3cccc(C(=O)O)c3)nc21 | -7.01% | 
Cc1cnc(Nc2cccc(CN3CCOCC3)c2)nc1Nc1cccc(S(=O)(=O)NC(C)(C)C)c1 | -16% | 
c1cc(OCCN2CCCCC2)cc(-c2n[nH]c3ccc(-c4ncn[nH]4)cc23)c1 | 62.3% | 
O[C@@H](COc1cccc2ncccc12)CN1CCN(C2c3ccccc3[C@@H]3[C@H](c4ccccc42)C3(F)F)CC1 (some centres not stated) | 8.28% | 
CNc1nc(Nc2ccc(C(=O)N3CCOCC3)cc2OC)ncc1Cl | 153% | 
Cc1cccc2c1CC[C@H](CN1CCC(c3c(Cl)cccc3Cl)CC1)C[C@@H]2O | 27.1% | 
CC1(C)CC(=O)c2c(C(F)(F)F)nn(-c3ccc(C(N)=O)c(NC4CCC(O)CC4)c3)c2C1 (configuration not stated) | 164% | 
Cc1csc(-c2nnc(Nc3ccc(Oc4ncccc4-c4ccnc(N)n4)cc3)c3ccccc23)c1 | 15.2% | 
COC(=O)N1CCN(Cc2cccc(NC(=O)Nc3ccc(C)nc3)c2F)CC1 | 184% | 

system: Nanoluciferase (engineered Oplophorus gracilirostris luciferase); test: Primary Nanoluciferase (NLuc) qHTS assay for identification of artifact compounds. (AID 1845222); settings: NLuc-conditioned medium, Nano-Glo luminescence, 5 min; series mostly up to 54.1 µM; activity, negative = inhibition: at the top concentration;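 also: NLuc secreted into diluted conditioned medium of S16 cells; 0% = DMSO and -100% = no enzyme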
In short: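 S16 cell supernatant NLuc, 1:55; cpds qHTS; 15 min RT dark; Nano-Glo substrate 1:100, 5 min; luminescence; Hill fit of % inhibition.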

Compound | activity, negative = inhibition | Potency
CC(=O)Nc1cccc(-n2c(=O)n(C3CC3)c(=O)c3c(Nc4ccc(I)cc4F)n(C)c(=O)c(C)c32)c1 | 3.75% | 
Cc1cnc(CNC(=O)c2c(=O)c3ccc(N4CCCN(C)CC4)nc3n3c2sc2ccccc23)cn1 | 4.41% [at 11.6 µM] | 
CCN(CCO)CCCOc1ccc2c(Nc3cc(CC(=O)Nc4cccc(F)c4)[nH]n3)ncnc2c1 | -18.1% | 
C[C@@H](NC(=O)c1ncnc(N)c1Cl)c1ncc(C(=O)Nc2cc(C(F)(F)F)c(Cl)cn2)s1 | -5.5% | 
CCC(=O)N1CCN(c2ccc(-n3c(=O)ccc4cnc5ccc(-c6cnc7ccccc7c6)cc5c43)cc2C(F)(F)F)CC1 | 4.43% [at 11.6 µM] | 
CNC(=O)c1ccc2c(C(=Nc3cccc(CN(C)C)c3)c3ccccc3)c(O)[nH]c2c1 | -4.19% | 
O=C(CO)N1CCC(c2[nH]nc(-c3ccc(Cl)cc3)c2-c2ccncn2)CC1 | 3.58% | 
NC1(C(=O)N[C@@H](CCO)c2ccc(Cl)cc2)CCN(c2ncnc3[nH]ccc23)CC1 | 0.581% | 
O=C1C(c2c(O)[nH]c3ccccc23)=Nc2ccccc21 | -0.832% [at 25.7 µM] | 
CCc1cccc(CC)c1NC(=O)N1Cc2[nH]nc(NC(=O)c3ccc(N4CCN(C)CC4)cc3)c2C1 | -18.3% | 
CN(C)CCCNC(=O)c1ccc(-c2cc(O)c3ncccc3c2)cc1 | -3.1% | 
COc1ccc(-c2cc3nccn3c(Nc3ncccc3C(N)=O)n2)cc1OC | -3.07% | 
Cc1ccc2c(c1)C(=O)[C@]1(O)CCN(c3ccccc3)C1=N2 | -16.9% | 
CC1=C(C(=O)Nc2cc3cn[nH]c3cc2F)C(c2ccc(C(F)(F)F)cc2)CC(=O)N1 (configuration not stated) | -0.707% | 
CCN1C[C@H](C)n2c(c(O)c3c(=O)n(Cc4ccc(F)c(Cl)c4)nc(C(=O)NC)c32)C1=O |  | inactive
Cc1cc2c(cc1C1(c3ccc(C(=O)O)cn3)CC1)C(C)(C)CCC2(C)C | 4.61% | 
CC(C)CNc1ccnc(NCc2csc(-c3ccccc3)n2)n1 | -5.11% | 
NS(=O)(=O)c1cc(Cl)c(Cl)c(S(N)(=O)=O)c1 | 2.26% | 
COc1cc2ncnc(Nc3cc(Br)c(O)c(Br)c3)c2cc1OC | -5.87% | 
CN[C@@H](C)[C@H]1[C@H](O)C[C@@]2(C)[C@@H]3CC[C@H]4C(C)(C)[C@@H](NC)CC[C@@]45C[C@@]35CC[C@]12C | 3.6% [at 11.6 µM] | 
Cn1c(=O)c(-c2c(Cl)cccc2Cl)cc2cnc(Nc3cccc(C(=O)O)c3)nc21 | 3.58% | 
Cc1cnc(Nc2cccc(CN3CCOCC3)c2)nc1Nc1cccc(S(=O)(=O)NC(C)(C)C)c1 | -6.37% | 
c1cc(OCCN2CCCCC2)cc(-c2n[nH]c3ccc(-c4ncn[nH]4)cc23)c1 | 3.37% | 
O[C@@H](COc1cccc2ncccc12)CN1CCN(C2c3ccccc3[C@@H]3[C@H](c4ccccc42)C3(F)F)CC1 (some centres not stated) | 1.74% | 
CNc1nc(Nc2ccc(C(=O)N3CCOCC3)cc2OC)ncc1Cl | -5.16% | 
Cc1cccc2c1CC[C@H](CN1CCC(c3c(Cl)cccc3Cl)CC1)C[C@@H]2O | -7.58% | 
CC1(C)CC(=O)c2c(C(F)(F)F)nn(-c3ccc(C(N)=O)c(NC4CCC(O)CC4)c3)c2C1 (configuration not stated) | 0.169% | 
Cc1csc(-c2nnc(Nc3ccc(Oc4ncccc4-c4ccnc(N)n4)cc3)c3ccccc23)c1 | -3.63% | 
COC(=O)N1CCN(Cc2cccc(NC(=O)Nc3ccc(C)nc3)c2F)CC1 | -12.4% | 
